Results published in PubChem BioAssay (NCATS).
Results filed as inconclusive are left out. Active and inactive are the calls of the source. Unless noted, calls come from the whole dose curve; as a rule, active = well fitted curve in the direction sought with a large enough effect; inconclusive = small, poorly fitted or top-dose-only effect, or another doubt; inactive = no such curve, though single readings can be large; an effect the other way counts as inactive or inconclusive.

Key:
[1] = qHTS assay for small molecule activators of the p53 signaling pathway (AID 651743; active = well fitted activation curve with a large enough effect in the signal ratio, not every such curve was filed as active; the % refers to the signal ratio; note: series mostly up to about 92 µM; % of control where 0% means no effect); conditions: HCT-116 p53RE-bla, beta-lactamase FRET ratio, 16 h; activation: active compounds read high
Summary of the method: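 Following 16 hours of compound exposure at 37 C, HCT-116 cells bearing the p53RE-bla reporter were loaded with LiveBLAzer B/G FRET substrate for 2 hours at room temperature and fluorescence intensity was recorded.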

[2] = qHTS assay for small molecule activators of the nuclear factor-kappa B (NF-kB) signaling pathway (AID 651749; active = well fitted activation curve with a large enough effect in the signal ratio; the % refers to the signal ratio; note: series mostly up to about 77 µM; % of control where 0% means no effect); conditions: NF-kB-bla ME-180 cells, beta-lactamase FRET ratio, 16 h; active compounds read high
Summary of the method: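 In this qHTS format, compounds acting as activators increase NF-kB-driven beta-lactamase in ME-180 cells, measured as disrupted FRET after 16 hr exposure at 37C and 5% CO2.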

[3] = qHTS assay for small molecule disruptors of the mitochondrial membrane potential - 1 hr assay (AID 651754; calls by dose curve; note: % is set by controls: 0 for no effect and ±100 for the full control effect; nearly all actives have a fitted effect of over 35% in size)
Summary of the method: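 Mitochondrial potential in living HepG2 cells after 1 hr compound treatment at 37C was read with Mito-MPS dye added for a further 30 min. Red aggregate and green monomer fluorescence were measured; loss of potential leaves dye as cytoplasmic monomers.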

[4] = qHTS assay for small molecule disruptors of the mitochondrial membrane potential - 5 hr assay (AID 651755; calls by dose curve; note: % is set by controls: 0 for no effect and ±100 for the full control effect; nearly all actives have a fitted effect of over 40% in size)
Summary of the method: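 Read-out: ratiometric Mito-MPS fluorescence, green monomer (ex 490/em 535) vs red mitochondrial aggregate (ex 540/em 590). HepG2 cells treated 5 hr at 37C before 30 min dye loading.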

[5] = qHTS assay to identify small molecules that stimulate interleukin-8 (IL-8) secretion (AID 651758; active = well fitted activation curve with a large enough effect in the signal ratio; the % refers to the signal ratio; note: potency is the fitted concentration of half-maximal effect)
Summary of the method: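 Compounds are added to THP-1 cells (2000 per well) and left 16 hrs at 37 C. A labeled anti-IL-8 antibody pair is then added, and IL-8 secretion is measured by time-resolved FRET after 1-3 hrs at room temperature.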

[6] = qHTS assay for environmental chemicals that activate the Aryl hydrocarbon Receptor (AhR) signaling pathway (AID 651777); conditions: 1A2-DRE human hepatoma cells, luciferase, 24 h; activation: active compounds read high; note: potency is the fitted concentration of half-maximal effect; nearly all actives have a fitted effect of over 15% in size
Summary of the method: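 Luminescence (One-Glo, 30 min, room temperature) reports AhR-driven luciferase in stably transfected human hepatoma cells bearing DRE and CYP1A2 promoter. Cells (1,200/well) were treated with compound for 24 hr at 37 C in qHTS format.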

[7] = molecular target: Peroxisome proliferator-activated receptor alpha (Homo sapiens) (UniProt Q07869); assay: qHTS assay for small molecule agonists of the peroxisome proliferator-activated receptor alpha (PPARalpha) signaling pathway (AID 651778); conditions: PathHunter PPARalpha complementation, chemiluminescence, 6 h; max response: active compounds read high; note: % of control where 0% means no effect
Chain of Peroxisome proliferator-activated receptor alpha (Homo sapiens) (Q07869 whole entry, looked up, the tested form may be a part): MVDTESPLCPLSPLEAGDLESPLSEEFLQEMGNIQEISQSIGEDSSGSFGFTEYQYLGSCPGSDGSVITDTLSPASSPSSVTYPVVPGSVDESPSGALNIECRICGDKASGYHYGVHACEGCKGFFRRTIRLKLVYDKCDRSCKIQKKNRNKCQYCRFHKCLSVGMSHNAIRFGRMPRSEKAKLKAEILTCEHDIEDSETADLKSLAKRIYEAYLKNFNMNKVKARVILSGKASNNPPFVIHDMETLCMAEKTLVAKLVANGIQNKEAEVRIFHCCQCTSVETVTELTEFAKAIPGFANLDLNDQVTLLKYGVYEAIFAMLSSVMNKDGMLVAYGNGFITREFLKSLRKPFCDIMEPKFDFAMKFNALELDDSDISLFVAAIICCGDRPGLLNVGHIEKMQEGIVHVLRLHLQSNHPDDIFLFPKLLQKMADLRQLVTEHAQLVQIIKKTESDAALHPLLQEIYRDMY
Summary of the method: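 Enzyme-fragment complementation assay in which ligand-bound PPARalpha translocates and forms an active enzyme that generates chemiluminescence. Cells were plated overnight, exposed to compound for 6 hr at 37 C, and then given detection reagent for 60 min at room temperature.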

[8] = molecular target: Nuclear receptor ROR-gamma (Homo sapiens) (UniProt P51449); assay: qHTS assay for small molecule antagonists of the retinoid-related orphan receptor gamma (ROR-gamma) signaling pathway (AID 651802);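 note: CHO cells with doxycycline-induced ROR-gamma expression; luciferase reporter luminescence driven by ROR response element; series mostly up to about 92 µM; % is set by controls: 0 for no effect and ±100 for the full control effect; nearly all actives have a fitted effect of over 60% in size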
Chain of Nuclear receptor ROR-gamma (Homo sapiens) (P51449 whole entry, looked up): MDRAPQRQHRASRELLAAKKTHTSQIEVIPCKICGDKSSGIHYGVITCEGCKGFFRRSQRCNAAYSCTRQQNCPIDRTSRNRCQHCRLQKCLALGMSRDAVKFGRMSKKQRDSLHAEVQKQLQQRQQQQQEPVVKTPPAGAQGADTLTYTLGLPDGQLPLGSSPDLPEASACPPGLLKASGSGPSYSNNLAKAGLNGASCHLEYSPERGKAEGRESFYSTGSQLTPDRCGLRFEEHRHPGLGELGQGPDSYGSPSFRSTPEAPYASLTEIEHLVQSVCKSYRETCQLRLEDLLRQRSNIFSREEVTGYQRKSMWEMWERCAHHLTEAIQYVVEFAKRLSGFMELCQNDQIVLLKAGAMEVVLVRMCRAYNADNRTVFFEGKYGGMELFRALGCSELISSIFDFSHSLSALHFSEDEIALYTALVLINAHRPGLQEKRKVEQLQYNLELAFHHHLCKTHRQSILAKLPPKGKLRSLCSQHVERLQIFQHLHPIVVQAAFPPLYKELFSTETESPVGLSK
Summary of the method: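 Luminescence (One-Glo, 30 min RT) measured 16 h after compound addition and doxycycline induction at 37C. Reporter: RORE-luciferase under TET-inducible ROR-gamma in CHO cells.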

[9] = qHTS assay for small molecule antagonists of the retinoid-related orphan receptor gamma (ROR-gamma) signaling pathway - cell viability counter screen (AID 720652; active = well fitted curve in the direction sought with a large enough effect in the repeat runs; an effect the other way counts as inactive or inconclusive;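 note: CHO reporter cells with doxycycline-induced ROR-gamma expression; series mostly up to about 92 µM; compound exposure lasted 16 hr before ATP read; % is set by controls: 0 for no effect and ±100 for the full control effect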)
Summary of the method: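 Cytotoxicity counter screen: intracellular ATP (CellTiter-Glo luminescence) measured in the doxycycline-induced CHO RORE-luciferase reporter line after 16 hr compound exposure at 37 C, 5% CO2.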

[10] = qHTS assay for small molecule agonists of the antioxidant response element (ARE) signaling pathway measured by Nrf2-dependant transcriptional activity - cell viability counter screen (AID 720653; active = well fitted curve in the direction sought with a large enough effect in the repeat runs; an effect the other way counts as inactive or inconclusive; note: % is set by controls: 0 for no effect and ±100 for the full control effect); conditions: ARE-bla HepG2 viability, CellTiter-Glo ATP luminescence, 16 h; max response: active compounds read low
Summary of the method: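 ARE-bla HepG2 cells treated with compounds for 16 h at 37C; this counter screen measures viability as intracellular ATP by CellTiter-Glo luminescence after 30 min at room temperature.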

[11] = qHTS assay for cell viability of the p53RE-bla HCT-116 cell line (AID 743292); note: % is set by controls: 0 for no effect and ±100 for the full control effect; nearly all actives have a fitted effect of over 55% in size
Summary of the method: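 ATP-based luminescent viability (CellTiter-Glo, 30 min RT) after 16 h compound treatment at 37 C of p53RE-bla HCT-116 cells, seeded at 4,000 cells/well and rested 5 h before dosing.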

[12] = Viability counterscreen for antagonist of constitutive androstane receptor (CAR) against the NCATS DSHEA and TCM libraries (AID 1794837);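 note: compound exposure lasted 24 h before viability reading; 0% is about no effect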
Summary of the method: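 Cells: HepG2 line carrying CYP2B6 reporter and hCAR, seeded and attached 5 h. Then pin-transferred test substances plus agonist CITCO at 48 uM final; 24 h incubation; fluorogenic viability reagent, 1 h.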

[13] = Viability counterscreen for agonist of constitutive androstane receptor (CAR) against the NCATS DSHEA and TCM libraries (AID 1794838);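 note: HepG2 cells with CYP2B6 reporter and hCAR plus 0.75 µM PK11195 antagonist; 0% is about no effect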
Summary of the method: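 Cell health was measured as CellTiter-Fluor signal in HepG2-CYP2B6-hCAR cells treated for 24 h with substances alongside the hCAR antagonist PK11195 (0.75 uM final).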

[14] = molecular target: Nuclear receptor subfamily 1 group I member 3 (Homo sapiens) (UniProt Q14994); assay: Primary qHTS for agonist of constitutive androstane receptor (CAR) against the NCATS DSHEA and TCM libraries (AID 1794839); note: potency is the fitted concentration of half-maximal effect
Chain of Nuclear receptor subfamily 1 group I member 3 (Homo sapiens) (Q14994 whole entry, looked up): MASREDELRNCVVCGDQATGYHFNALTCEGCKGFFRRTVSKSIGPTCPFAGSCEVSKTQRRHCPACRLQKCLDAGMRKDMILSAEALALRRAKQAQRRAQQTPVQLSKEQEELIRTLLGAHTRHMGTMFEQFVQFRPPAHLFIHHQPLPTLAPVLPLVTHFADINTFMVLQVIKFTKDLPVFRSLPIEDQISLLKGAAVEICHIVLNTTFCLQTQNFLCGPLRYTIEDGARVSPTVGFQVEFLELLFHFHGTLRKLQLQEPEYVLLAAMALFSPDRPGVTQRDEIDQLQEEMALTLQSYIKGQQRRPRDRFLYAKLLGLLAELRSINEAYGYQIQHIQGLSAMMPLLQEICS
Summary of the method: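 qHTS, agonist mode: HepG2-CYP2B6-hCAR, 2,500 cells/well, 5 h attach; cpds + PK11195 0.75 µM final; 24 h, 37 °C, 5% CO2. Readouts: CellTiter-Fluor (405/540 nm), then ONE-Glo luminescence.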

[15] = HepG2 viability counterscreen (readout 2: ATP content) against the NCATS DSHEA and TCM libraries (AID 1794840); note: 0% is about no effect
Summary of the method: (§1)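 Same wells read twice: first fluorescence from cleaved GF-AFC substrate (25 uM final, 30 min, 37C) for live-cell protease, then CellTiter-Glo luminescence after 30 min at room temperature for ATP. HepG2 cells were exposed ~24 h to substances.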

[16] = HepG2 viability counterscreen (readout 1: protease activity) against the NCATS DSHEA and TCM libraries (AID 1794841);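 note: cells exposed to compounds for about 24 h before the protease read; 0% is about no effect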
Summary of the method: as §1

[17] = molecular target: Cytochrome P450 3A4 (Homo sapiens) (UniProt P08684); assay: qHTS for inhibitors of CYP3A4 against the NCATS DSHEA and TCM libraries (AID 1919971);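 note: % is set by controls: 0 for no effect and ±100 for the full control effect; inhibition lowers luminescence from luciferin made by CYP3A4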
Chain of Cytochrome P450 3A4 (Homo sapiens) (P08684 whole entry, looked up, canonical isoform): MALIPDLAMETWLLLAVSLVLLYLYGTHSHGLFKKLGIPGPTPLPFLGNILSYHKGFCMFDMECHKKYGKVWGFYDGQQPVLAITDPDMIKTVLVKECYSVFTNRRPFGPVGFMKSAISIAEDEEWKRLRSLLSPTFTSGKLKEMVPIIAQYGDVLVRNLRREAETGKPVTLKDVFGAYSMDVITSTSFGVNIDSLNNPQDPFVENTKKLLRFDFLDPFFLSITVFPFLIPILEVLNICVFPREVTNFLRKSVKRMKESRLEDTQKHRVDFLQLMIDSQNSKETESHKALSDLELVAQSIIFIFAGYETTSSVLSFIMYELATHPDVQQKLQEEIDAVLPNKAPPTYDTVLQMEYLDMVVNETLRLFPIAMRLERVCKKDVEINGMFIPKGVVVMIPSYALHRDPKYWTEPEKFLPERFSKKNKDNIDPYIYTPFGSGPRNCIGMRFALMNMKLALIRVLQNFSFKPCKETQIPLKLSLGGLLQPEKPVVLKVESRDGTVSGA
Summary of the method: (§2)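 Each CYP isoform and its pro-luciferin substrate, at isoform-specific final concentrations, were preincubated 15 min at RT with substances. NADPH regeneration solution (1x) started a 30-45 min reaction, and P450-Glo luminescence was read.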

[18] = molecular target: Cytochrome P450 2D6 (Homo sapiens) (UniProt P10635); assay: qHTS for inhibitors of CYP2D6 against the NCATS DSHEA and TCM libraries (AID 1919972); note: % is set by controls: 0 for no effect and ±100 for the full control effect
Chain of Cytochrome P450 2D6 (Homo sapiens) (P10635 whole entry, looked up): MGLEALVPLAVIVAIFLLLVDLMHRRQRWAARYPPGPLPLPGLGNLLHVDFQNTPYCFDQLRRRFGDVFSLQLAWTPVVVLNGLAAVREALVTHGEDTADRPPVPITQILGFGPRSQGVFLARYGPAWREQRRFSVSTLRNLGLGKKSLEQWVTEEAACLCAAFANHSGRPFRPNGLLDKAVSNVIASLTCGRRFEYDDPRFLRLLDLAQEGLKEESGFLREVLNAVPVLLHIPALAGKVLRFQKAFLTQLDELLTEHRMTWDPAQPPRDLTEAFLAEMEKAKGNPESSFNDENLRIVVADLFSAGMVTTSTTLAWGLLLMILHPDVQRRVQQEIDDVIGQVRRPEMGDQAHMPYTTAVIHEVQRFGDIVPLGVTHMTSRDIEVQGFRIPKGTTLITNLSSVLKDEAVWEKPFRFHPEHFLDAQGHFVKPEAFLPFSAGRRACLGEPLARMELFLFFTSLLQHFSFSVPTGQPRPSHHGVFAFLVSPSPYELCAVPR
Summary of the method: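 CYP2D6 enzyme with pro-luciferin substrate in manufacturer buffer (typically 100 mM KPO4), preincubated 15 min RT with substances (most at 19.5 nM upward); NADPH regeneration system (1x) started 30–45 min RT reaction; P450-Glo luminescence read after 30 min; quinidine as intraplate control.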

[19] = molecular target: Cytochrome P450 2C9 (Homo sapiens) (UniProt P11712); assay: qHTS for inhibitors of CYP2C9 against the NCATS DSHEA and TCM libraries (AID 1919973);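 note: luminogenic pro-luciferin CYP2C9 substrate turned into luciferin with NADPH regeneration; series mostly up to about 34 µM; % is set by controls: 0 for no effect and ±100 for the full control effect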
Chain of Cytochrome P450 2C9 (Homo sapiens) (P11712 whole entry, looked up): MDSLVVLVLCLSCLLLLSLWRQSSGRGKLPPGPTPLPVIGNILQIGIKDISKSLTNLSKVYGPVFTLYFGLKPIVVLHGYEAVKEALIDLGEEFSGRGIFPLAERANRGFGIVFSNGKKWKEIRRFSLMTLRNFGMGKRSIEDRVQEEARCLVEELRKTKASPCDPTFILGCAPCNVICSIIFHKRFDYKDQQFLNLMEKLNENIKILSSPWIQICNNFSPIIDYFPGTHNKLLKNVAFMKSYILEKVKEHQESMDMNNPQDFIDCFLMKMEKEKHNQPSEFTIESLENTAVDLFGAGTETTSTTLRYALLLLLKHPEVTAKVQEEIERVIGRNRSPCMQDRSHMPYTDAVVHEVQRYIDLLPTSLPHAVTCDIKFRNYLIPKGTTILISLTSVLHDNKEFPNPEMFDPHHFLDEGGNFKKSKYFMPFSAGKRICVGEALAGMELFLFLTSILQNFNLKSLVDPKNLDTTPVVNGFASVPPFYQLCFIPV
Summary of the method: as §2

[20] = KB-3-1 P-gp reporter qHTS against the NCATS DSHEA and TCM libraries (AID 1919975); note: 0% is about no effect
Summary of the method: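 KB-3-1 parental line, 1536-well qHTS: cells seeded, ~4 h attachment, pintool compound addition, ~72 h at 37C, then CellTiter-Glo, 30 min RT, luminescence. Concentration-response format.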

[21] = molecular target: Cytochrome P450 1A2 (Homo sapiens) (UniProt P05177); assay: qHTS for inhibitors of CYPIA2 against the NCATS DSHEA and TCM libraries (AID 1919976); note: potency is the fitted concentration of half-maximal effect
Chain of Cytochrome P450 1A2 (Homo sapiens) (P05177 whole entry, looked up): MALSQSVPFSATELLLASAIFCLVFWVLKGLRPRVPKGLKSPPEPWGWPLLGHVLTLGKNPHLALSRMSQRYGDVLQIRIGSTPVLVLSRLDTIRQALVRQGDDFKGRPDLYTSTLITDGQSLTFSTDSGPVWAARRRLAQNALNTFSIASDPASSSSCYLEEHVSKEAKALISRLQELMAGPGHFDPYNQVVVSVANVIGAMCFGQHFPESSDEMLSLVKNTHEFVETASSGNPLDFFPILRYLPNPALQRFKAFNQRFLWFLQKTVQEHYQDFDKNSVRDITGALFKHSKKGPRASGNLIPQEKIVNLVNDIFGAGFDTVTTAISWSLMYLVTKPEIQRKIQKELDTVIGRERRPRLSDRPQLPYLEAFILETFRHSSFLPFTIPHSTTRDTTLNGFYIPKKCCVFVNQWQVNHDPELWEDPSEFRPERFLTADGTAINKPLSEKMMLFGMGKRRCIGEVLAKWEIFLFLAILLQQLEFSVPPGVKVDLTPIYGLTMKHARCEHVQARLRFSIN
Summary of the method: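 Reaction started with 1x NADPH regeneration solution and run 30-45 min, room temperature, protected from light, after compounds sat 15 min with CYP1A2 and pro-luciferin substrate. P450-Glo detection gave luminescence; furafylline served as control.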

[22] = qHTS Counterscreen for compound interference against the NCATS DSHEA and TCM libraries (AID 1919978); conditions: firefly luciferase detection reagent interference, luminescence;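 note: compounds preincubated with 1 µM D-luciferin or buffer before detection reagent; % of control where 0% means no effect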
Summary of the method: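 Compounds, titrated from 19.5 nM to 39.8 uM final, were pinned onto 1 uM D-luciferin or plain 100 mM potassium phosphate. After 15 min at room temperature, luciferin detection reagent was added for 30 min before the luminescence read.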

[23] = Dual reporter qHTS for agonist of Pregnane X Receptor (hPXR) against the NCATS DSHEA and TCM libraries: Fluorescence readout (AID 1920058); note: 0% is about no effect
Summary of the method: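 Viability readout (CellTiter-Fluor, 405/540 nm, 1 h) from agonist-mode PXR dual reporter in hPXR-Luc HepG2 cells. Substances ~24 h, 37 °C, 5% CO2; rifampicin reference, tetraoctyl ammonium bromide cytotoxic control.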

[24] = molecular target: Nuclear receptor subfamily 1 group I member 2 (Homo sapiens) (UniProt O75469); assay: Dual reporter qHTS for antagonist of Pregnane X Receptor (hPXR) against the NCATS DSHEA and TCM libraries: Luminescence Readout (AID 1920060);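 note: HepG2 cells carrying hPXR luciferase reporter stimulated with rifampicin at 2 µM; 0% is about no effect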
Chain of Nuclear receptor subfamily 1 group I member 2 (Homo sapiens) (O75469 whole entry, looked up): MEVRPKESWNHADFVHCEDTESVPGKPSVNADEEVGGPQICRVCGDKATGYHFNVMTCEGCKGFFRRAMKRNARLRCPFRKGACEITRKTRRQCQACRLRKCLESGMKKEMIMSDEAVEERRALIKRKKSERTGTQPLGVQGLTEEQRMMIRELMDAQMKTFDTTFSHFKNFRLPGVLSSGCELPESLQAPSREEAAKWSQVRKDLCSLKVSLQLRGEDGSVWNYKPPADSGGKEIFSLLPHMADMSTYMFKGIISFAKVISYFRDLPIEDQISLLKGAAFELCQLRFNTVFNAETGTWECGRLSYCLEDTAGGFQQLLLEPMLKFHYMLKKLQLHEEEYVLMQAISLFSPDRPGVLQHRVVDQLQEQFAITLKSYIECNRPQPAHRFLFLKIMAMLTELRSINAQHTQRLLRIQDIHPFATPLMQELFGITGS
Summary of the method: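 HepG2 hPXR-Luc, 2000 cells/well, charcoal-stripped FBS medium; 5 h attach; RIF 2 uM final; 24 h 37C/5% CO2; CellTiter-Fluor 1 h, fluor 405/540; ONE-Glo 30 min RT, lum.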

COc1ccc(/C=C/c2cc(OC)cc(=O)o2)cc1
inactive: activation [1] 10.5% | activation [2] 1.78% | Potency [3] | Potency [4] | max response [7] 9.34% | Potency [8] | Potency [9] | max response [10] 11.1% | Potency [11] | outcome [12] | outcome [13] | outcome [15] | outcome [16] | Potency [17] | Potency [18] | Potency [19] | outcome [20] | max response [22] 0.752% | outcome [23] | outcome [24]
active: Potency [5] 66.8 µM | Potency [6] 10 µM | Potency [14] 14.1 µM | Potency [21] 10 µM
